The target in test [1] is Oxysterols receptor LXR-alpha (Homo sapiens) (UniProt Q13133). Description: ATG_LXRa_TRANS: Attagene TRANS-FACTORIAL HepG2 Assay for human Liver X Receptor alpha (LXRa) (AID 2282980; active = hit-call score of the fitted dose curve at least 0.9, where 1 is the maximum). Particulars: HepG2 Attagene TRANS reporter, LXRa transactivation. The procedure, abridged: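 HepG2 cells transiently transfected with GAL4-UAS reporter units for chimeric NR-Gal4 proteins, exposed to chemicals for 24 h. Reporter mRNA quantified by RT-PCR and capillary electrophoresis; gain of signal fitted relative to DMSO.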

Test [2] deals with Oxysterols receptor LXR-beta (Homo sapiens) (UniProt P55055). In words: ATG_LXRb_TRANS: Attagene TRANS-FACTORIAL HepG2 Assay for human Liver X Receptor beta (LXRb) (AID 2282981; active = hit-call score of the fitted dose curve at least 0.9, where 1 is the maximum). Particulars: HepG2 Attagene TRANS GAL4-LXRb reporter, mRNA. The procedure, abridged:
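Multiplexed reporter assay, HepG2, 24 h dosing. Fluorescence of labelled RT-PCR products after capillary electrophoresis gives transcript level; positive fitting direction relative to DMSO.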

Test [3] is described as follows: ATG_M_06_TRANS: Attagene TRANS-FACTORIAL HepG2 Assay for M06 Transcription Factor (Internal Marker) (AID 2282983; active = hit-call score of the fitted dose curve at least 0.9, where 1 is the maximum). The following applies: HepG2 Attagene TRANS M06 internal marker reporter. The procedure, abridged:
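mRNA levels of a reporter transcript, quantified as FAM fluorescence on capillary electrophoresis, served as readout. HepG2 cells expressing exogenous GAL4-chimera reporter constructs were exposed for 24 h. Gain of signal over DMSO was evaluated.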

Test [4] is described as follows: ATG_M_32_TRANS: Attagene TRANS-FACTORIAL HepG2 Assay for M32 Transcription Factor (Internal Marker) (AID 2282984; active = hit-call score of the fitted dose curve at least 0.9, where 1 is the maximum;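 note: transcript level of a background control reporter unit measured by RT-PCR and capillary electrophoresis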). Particulars: HepG2 Attagene TRANS M32 internal marker reporter. In short, it runs like this: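 Internal-marker readout from a multiplexed transcription reporter panel. HepG2 cells were transfected with GAL4-UAS reporter units, treated 24 hours, and reporter transcript levels determined by fluorescence after RT-PCR and capillary separation.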

The target of test [5] is Nuclear receptor subfamily 4 group A member 2 (Homo sapiens) (UniProt P43354). Description: ATG_NURR1_TRANS: Attagene TRANS-FACTORIAL HepG2 Assay for human Nuclear Receptor Related Protein 1 (NURR1) (AID 2282985; active = hit-call score of the fitted dose curve at least 0.9, where 1 is the maximum). Particulars: HepG2 Attagene TRANS reporter, mRNA readout. In short, it runs like this: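 Endpoint: reporter mRNA increase relative to DMSO. HepG2 cells transfected with reporter units, treated 24 h; RNA processed by RT-PCR, labelling, HpaI digestion and capillary electrophoresis.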

For test [6], the target named is Transcriptional activator Myb (Homo sapiens) (UniProt P10242). In words: ATG_Myb_CIS: Attagene CIS-FACTORIAL HepG2 Assay for human Myeloblastosis (Myb) Proto-Oncogene Transcription Factor (AID 2282986). The following applies: HepG2 Attagene CIS-FACTORIAL Myb reporter transcription; actives raise or lower the signal. In short, it runs like this: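 Multiplexed cis-reporter system in HepG2: transient transfection, 24 h treatment, mRNA readout by RT-PCR and capillary electrophoresis. Both increases and decreases are scored versus DMSO negative control.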

Test [7] deals with Nuclear respiratory factor 1 (Homo sapiens) (UniProt Q16656). Description: ATG_NRF1_CIS: Attagene CIS-FACTORIAL HepG2 Assay for human Nuclear Respiratory Factor 1 (NRF1) Orphan Gene (AID 2282987). Particulars: HepG2 NRF1 cis-element reporter, Attagene multiplex; actives raise or lower the signal. The procedure, abridged: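 Endogenous factor activity was captured via cis-element-driven reporter transcripts in HepG2 cells. Following 24 h chemical treatment, transcripts were quantified by RT-PCR and capillary electrophoresis.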

A short description of test [8]: ATG_NF_kB_CIS: Attagene CIS-FACTORIAL HepG2 Assay for human Nuclear Factor Kappa B (NF-kB) (AID 2282991). Particulars: HepG2 Attagene cis-factorial NF-kB reporter mRNA; actives raise or lower the signal. The procedure, abridged:
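After 24 h compound incubation, transfected HepG2 cells yield total RNA; reporter cDNA is PCR-amplified, end-labelled with 6-FAM, HpaI-digested and analysed on a genetic analyser. Endogenous factor activity, DMSO-referenced bidirectional fit.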

A short description of test [9]: ATG_Oct_MLP_CIS: Attagene CIS-FACTORIAL HepG2 Assay for human Octamer-Binding Transcription Factor (Oct) (AID 2282993). The following applies: HepG2 Attagene cis-factorial Oct reporter, mRNA; actives raise or lower the signal. The procedure, abridged:
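Read-out: reporter mRNA via RT-PCR plus capillary electrophoresis of 6-FAM-labelled fragments. Transiently transfected HepG2, 24 h exposure, endogenous TF activity on cis elements. Gain or loss of signal fitted relative to DMSO.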

The target of test [10] is Cellular tumor antigen p53 (Homo sapiens) (UniProt P04637). In words: ATG_p53_CIS: Attagene CIS-FACTORIAL HepG2 Assay for human p53 Transcription Factor (AID 2282994). Particulars: HepG2 p53 cis-element reporter, Attagene mRNA; actives raise or lower the signal. In short, it runs like this:
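In HepG2 cells, reporter transcription units under cis-regulatory promoters were transiently introduced. Following 24 h treatment, RNA was processed to labelled, digested cDNA fragments read by capillary electrophoresis; fitting was bidirectional versus DMSO.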

Test [11] can be described thus: BSK_3C_TissueFactor: BioMAP Diversity Plus: 3C Assay for Tissue Factor Biomarker Activity (AID 2282997). Particulars: BioMAP 3C HUVEC, tissue factor biomarker readout; actives raise or lower the signal. In short, it runs like this: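 Tissue Factor measured by ELISA, 24 h after treatment of primary HUVEC in the BioMAP 3C setting.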
The nature of test [12]: BSK_3C_uPAR: BioMAP Diversity Plus: 3C Assay for Urokinase-type plasminogen activator receptor (uPAR) Biomarker Activity (AID 2282998). Particulars: BioMAP 3C HUVEC, uPAR biomarker ELISA; actives raise or lower the signal. The procedure, abridged:
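HUVEC primary cells; 24 h post-dose; uPAR by ELISA; gain or loss of signal fitted bidirectionally vs DMSO baseline.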

The nature of test [13]: BSK_3C_VCAM1: BioMAP Diversity Plus: 3C Assay for Vascular cell adhesion molecule 1 (VCAM1) Biomarker Activity (AID 2282999). Particulars: BioMAP 3C HUVEC, VCAM1 ELISA, cytokine-stimulated; actives raise or lower the signal. The procedure, abridged:
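HUVEC primary cells, 24 h compound exposure; VCAM-1 by ELISA; gain/loss of signal fitted bidirectionally vs DMSO baseline.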

The target of test [14] is Hepatocyte nuclear factor 4-alpha (Homo sapiens) (UniProt P41235). Description: ATG_HNF4a_TRANS: Attagene TRANS-FACTORIAL HepG2 Assay for human Hepatocyte Nuclear Factor 4 alpha (HNF4a) (AID 2282982; active = hit-call score of the fitted dose curve at least 0.9, where 1 is the maximum). Particulars: HepG2 HNF4a transactivation reporter, mRNA readout. The procedure, abridged:
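Endpoint reflects transcriptional activation of a GAL4-UAS reporter by an HNF4a-GAL4 chimera in transfected HepG2 cells, 24 h post-dosing. Fluorescence from RT-PCR products separated by capillary electrophoresis; DMSO baseline.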

Test [15] is described as follows: ATG_NFI_CIS: Attagene CIS-FACTORIAL HepG2 Assay for human Nuclear Factor I (NFI) (AID 2282989). Particulars: HepG2 cis-regulatory reporter, NFI response element transcription; actives raise or lower the signal. The procedure, abridged: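 Read-out: reporter mRNA via RT-PCR plus capillary electrophoresis with fluorescence detection. Transiently transfected HepG2 (endogenous TF activity on cis promoters), 24 h compound exposure; gain or loss of signal fitted against DMSO.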

The nature of test [16]: ATG_NRF2_ARE_CIS: Attagene CIS-FACTORIAL HepG2 Assay for human Nuclear Factor Erythroid 2 Related Factor 2 (NFR2) response to Antioxidant Response Elements (ARE) (AID 2282992).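 Note: reporter mRNA level measured by RT-PCR and capillary electrophoresis fluorescence.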 Particulars: HepG2 Attagene ARE/NRF2 reporter, transcription factor activity; actives raise or lower the signal. In short, it runs like this: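 Using transiently transfected HepG2 cells exposed for 24 h, reporter mRNA levels were determined by RT-PCR with fluorescent primer extension and capillary electrophoresis, analysed for gain or loss of signal against DMSO.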

The target of test [17] is Glucocorticoid receptor (Homo sapiens) (UniProt P04150). Description: ATG_GR_TRANS: Attagene TRANS-FACTORIAL HepG2 Assay for human Glucocorticoid Receptor (GR) (AID 2282978; active = hit-call score of the fitted dose curve at least 0.9, where 1 is the maximum;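 note: activators score as hits since higher reporter transcript over DMSO is fitted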). Particulars: HepG2 Attagene TRANS GR reporter, mRNA transcription. The procedure, abridged: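 HepG2 transient transfection, multiple reporter units, GAL4-UAS under NR-GAL4 chimera control. 24 h treatment. Reporter mRNA by RT-PCR/CE fluorescence, DMSO as negative control.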

Test [18] addresses Myc proto-oncogene protein (Homo sapiens) (UniProt P01106). In words: ATG_Myc_CIS: Attagene CIS-FACTORIAL HepG2 Assay for human Myelocytomatosis (Myc) Proto-Oncogene Transcription Factor (AID 2282990). The following applies: HepG2, Attagene cis-reporter transcription factor activity; actives raise or lower the signal. In short, it runs like this:
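Transiently transfected HepG2 cells bearing cis-promoter reporter units for endogenous transcription factors; 24 h exposure. Reporter mRNA measured by RT-PCR, 6-FAM primer extension, HpaI cut and capillary electrophoresis; bidirectional fit relative to DMSO.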

The target in test [19] is Bile acid receptor (Homo sapiens) (UniProt Q96RI1). Description: ATG_FXR_TRANS: Attagene TRANS-FACTORIAL HepG2 Assay for Farnesoid X Receptor (FXR) (AID 2282979; active = hit-call score of the fitted dose curve at least 0.9, where 1 is the maximum;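 note: hits raise reporter mRNA above DMSO so AC50 marks FXR activation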). Particulars: HepG2 Attagene TRANS FXR-GAL4 reporter transcription. The procedure, abridged: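 HepG2 cells were transiently transfected with GAL4-UAS reporters driven by chimeric NR-Gal4 proteins and dosed for 24 h. Reporter mRNA was quantified by RT-PCR, fluorescent labelling, HpaI digestion and capillary electrophoresis, with gain of signal scored versus DMSO.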

Results filed as inconclusive are left out. The source made the active and inactive calls. Rule for the calls, unless noted: active = hit-call score of the fitted dose curve at least 0.9, where 1 is the maximum; inactive = score below 0.9.

Chain of Cellular tumor antigen p53 (Homo sapiens) (P04637 whole entry, looked up, the tested form may be a part): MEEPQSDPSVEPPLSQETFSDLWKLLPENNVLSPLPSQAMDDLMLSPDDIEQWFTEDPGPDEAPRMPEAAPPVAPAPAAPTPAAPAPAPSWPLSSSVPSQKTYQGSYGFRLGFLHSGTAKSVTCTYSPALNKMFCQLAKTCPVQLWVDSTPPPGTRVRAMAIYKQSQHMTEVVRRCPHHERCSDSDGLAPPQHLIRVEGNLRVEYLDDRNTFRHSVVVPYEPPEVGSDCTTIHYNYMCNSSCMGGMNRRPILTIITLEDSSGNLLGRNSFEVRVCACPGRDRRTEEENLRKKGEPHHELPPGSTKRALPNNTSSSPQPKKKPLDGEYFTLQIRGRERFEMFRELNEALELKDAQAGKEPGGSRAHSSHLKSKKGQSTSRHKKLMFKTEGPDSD
Chain of Oxysterols receptor LXR-alpha (Homo sapiens) (Q13133 whole entry, looked up, the tested form may be a part): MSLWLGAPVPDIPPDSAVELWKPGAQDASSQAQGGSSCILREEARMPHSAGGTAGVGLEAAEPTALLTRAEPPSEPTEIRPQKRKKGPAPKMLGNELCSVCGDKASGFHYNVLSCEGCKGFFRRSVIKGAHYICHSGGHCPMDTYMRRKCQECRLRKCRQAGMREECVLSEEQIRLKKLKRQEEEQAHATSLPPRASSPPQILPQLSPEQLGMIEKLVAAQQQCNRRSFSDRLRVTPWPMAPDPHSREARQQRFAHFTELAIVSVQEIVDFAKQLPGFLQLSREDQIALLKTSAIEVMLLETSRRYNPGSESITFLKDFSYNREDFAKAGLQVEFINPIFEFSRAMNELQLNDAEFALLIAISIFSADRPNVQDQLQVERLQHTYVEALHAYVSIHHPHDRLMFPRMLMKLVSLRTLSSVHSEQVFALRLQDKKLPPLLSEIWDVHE
Chain of Nuclear respiratory factor 1 (Homo sapiens) (Q16656 whole entry, looked up): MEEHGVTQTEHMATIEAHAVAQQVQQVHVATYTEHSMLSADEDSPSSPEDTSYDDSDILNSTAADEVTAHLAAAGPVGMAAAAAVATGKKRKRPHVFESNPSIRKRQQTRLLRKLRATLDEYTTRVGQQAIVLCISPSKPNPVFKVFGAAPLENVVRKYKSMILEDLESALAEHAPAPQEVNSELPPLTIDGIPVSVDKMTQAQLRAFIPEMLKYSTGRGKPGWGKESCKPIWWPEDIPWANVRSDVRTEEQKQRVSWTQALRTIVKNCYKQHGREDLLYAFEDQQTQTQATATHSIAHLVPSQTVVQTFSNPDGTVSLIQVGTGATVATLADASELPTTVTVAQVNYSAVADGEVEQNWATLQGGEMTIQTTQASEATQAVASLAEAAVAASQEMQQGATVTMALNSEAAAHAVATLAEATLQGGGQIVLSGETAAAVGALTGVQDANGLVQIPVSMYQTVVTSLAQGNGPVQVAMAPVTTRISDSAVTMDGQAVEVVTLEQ
Chain of Hepatocyte nuclear factor 4-alpha (Homo sapiens) (P41235 whole entry, looked up, the tested form may be a part): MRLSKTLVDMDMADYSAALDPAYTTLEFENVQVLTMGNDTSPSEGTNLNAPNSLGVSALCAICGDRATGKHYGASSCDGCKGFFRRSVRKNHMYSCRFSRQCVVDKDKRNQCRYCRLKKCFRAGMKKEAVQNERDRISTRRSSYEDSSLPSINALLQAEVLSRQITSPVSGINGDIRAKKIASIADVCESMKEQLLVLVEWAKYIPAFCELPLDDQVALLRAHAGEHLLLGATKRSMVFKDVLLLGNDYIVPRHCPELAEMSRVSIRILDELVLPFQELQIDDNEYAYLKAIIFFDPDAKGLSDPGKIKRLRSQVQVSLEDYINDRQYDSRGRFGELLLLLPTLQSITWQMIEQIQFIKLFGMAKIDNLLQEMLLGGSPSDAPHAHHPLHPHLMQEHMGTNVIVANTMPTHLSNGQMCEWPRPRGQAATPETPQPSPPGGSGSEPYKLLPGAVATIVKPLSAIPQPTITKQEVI
Chain of Transcriptional activator Myb (Homo sapiens) (P10242 whole entry, looked up): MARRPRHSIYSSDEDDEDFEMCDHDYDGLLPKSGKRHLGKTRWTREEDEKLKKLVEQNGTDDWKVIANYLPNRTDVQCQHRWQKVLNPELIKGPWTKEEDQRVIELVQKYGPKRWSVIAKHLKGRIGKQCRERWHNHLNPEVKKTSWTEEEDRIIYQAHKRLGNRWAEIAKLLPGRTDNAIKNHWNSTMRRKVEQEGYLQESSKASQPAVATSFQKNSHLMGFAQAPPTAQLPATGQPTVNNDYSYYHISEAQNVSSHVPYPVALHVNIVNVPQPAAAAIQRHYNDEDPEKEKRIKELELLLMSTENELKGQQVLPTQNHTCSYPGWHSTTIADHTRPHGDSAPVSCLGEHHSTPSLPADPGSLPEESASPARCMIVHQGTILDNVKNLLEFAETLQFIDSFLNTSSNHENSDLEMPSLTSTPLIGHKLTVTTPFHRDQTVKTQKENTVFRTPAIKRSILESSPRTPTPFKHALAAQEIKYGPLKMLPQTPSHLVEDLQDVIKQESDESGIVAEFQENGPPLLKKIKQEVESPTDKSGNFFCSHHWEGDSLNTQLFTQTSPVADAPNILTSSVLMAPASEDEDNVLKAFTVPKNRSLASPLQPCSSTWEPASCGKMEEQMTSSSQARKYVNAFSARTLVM
Chain of Nuclear receptor subfamily 4 group A member 2 (Homo sapiens) (P43354 whole entry, looked up): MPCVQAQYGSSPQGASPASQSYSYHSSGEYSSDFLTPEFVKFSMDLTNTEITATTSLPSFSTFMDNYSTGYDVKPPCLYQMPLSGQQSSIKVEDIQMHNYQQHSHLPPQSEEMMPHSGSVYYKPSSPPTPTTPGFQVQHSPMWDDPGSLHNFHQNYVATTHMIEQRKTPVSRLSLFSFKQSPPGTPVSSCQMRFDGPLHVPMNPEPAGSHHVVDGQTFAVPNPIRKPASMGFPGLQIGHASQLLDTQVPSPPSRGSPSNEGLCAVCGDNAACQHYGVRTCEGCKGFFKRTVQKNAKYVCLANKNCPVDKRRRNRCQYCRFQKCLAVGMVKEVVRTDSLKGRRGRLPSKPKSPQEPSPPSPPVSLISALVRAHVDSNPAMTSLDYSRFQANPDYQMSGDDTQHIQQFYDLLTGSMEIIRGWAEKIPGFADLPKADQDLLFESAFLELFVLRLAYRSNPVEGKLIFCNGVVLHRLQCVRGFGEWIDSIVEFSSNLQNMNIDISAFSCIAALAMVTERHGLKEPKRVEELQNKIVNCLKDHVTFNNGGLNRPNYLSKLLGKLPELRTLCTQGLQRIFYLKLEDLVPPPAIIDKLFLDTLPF
Chain of Myc proto-oncogene protein (Homo sapiens) (P01106 whole entry, looked up): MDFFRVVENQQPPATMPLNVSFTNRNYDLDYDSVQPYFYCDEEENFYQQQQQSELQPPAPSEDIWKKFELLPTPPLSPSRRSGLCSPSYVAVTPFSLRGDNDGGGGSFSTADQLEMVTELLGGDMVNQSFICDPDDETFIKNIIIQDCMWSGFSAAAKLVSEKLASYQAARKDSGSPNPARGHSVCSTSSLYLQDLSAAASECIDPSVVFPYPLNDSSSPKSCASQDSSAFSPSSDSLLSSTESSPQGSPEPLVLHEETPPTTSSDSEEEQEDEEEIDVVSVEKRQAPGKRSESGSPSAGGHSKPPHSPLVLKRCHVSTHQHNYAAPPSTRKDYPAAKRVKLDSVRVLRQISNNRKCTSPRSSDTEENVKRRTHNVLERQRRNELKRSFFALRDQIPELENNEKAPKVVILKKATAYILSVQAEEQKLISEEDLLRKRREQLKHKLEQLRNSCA
Chain of Oxysterols receptor LXR-beta (Homo sapiens) (P55055 whole entry, looked up, the tested form may be a part): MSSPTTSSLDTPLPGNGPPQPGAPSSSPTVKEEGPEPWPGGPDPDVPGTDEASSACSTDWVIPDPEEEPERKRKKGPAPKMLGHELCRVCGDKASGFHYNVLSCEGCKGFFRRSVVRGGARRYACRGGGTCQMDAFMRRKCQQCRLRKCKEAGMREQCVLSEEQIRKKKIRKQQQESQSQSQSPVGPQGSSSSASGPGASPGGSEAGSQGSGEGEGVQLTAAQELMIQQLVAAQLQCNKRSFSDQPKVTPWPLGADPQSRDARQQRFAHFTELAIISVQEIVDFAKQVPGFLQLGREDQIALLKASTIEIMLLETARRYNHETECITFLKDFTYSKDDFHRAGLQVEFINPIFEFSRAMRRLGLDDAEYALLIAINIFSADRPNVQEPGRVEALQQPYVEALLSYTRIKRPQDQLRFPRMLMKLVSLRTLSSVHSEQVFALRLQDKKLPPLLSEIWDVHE
Chain of Glucocorticoid receptor (Homo sapiens) (P04150 whole entry, looked up, the tested form may be a part): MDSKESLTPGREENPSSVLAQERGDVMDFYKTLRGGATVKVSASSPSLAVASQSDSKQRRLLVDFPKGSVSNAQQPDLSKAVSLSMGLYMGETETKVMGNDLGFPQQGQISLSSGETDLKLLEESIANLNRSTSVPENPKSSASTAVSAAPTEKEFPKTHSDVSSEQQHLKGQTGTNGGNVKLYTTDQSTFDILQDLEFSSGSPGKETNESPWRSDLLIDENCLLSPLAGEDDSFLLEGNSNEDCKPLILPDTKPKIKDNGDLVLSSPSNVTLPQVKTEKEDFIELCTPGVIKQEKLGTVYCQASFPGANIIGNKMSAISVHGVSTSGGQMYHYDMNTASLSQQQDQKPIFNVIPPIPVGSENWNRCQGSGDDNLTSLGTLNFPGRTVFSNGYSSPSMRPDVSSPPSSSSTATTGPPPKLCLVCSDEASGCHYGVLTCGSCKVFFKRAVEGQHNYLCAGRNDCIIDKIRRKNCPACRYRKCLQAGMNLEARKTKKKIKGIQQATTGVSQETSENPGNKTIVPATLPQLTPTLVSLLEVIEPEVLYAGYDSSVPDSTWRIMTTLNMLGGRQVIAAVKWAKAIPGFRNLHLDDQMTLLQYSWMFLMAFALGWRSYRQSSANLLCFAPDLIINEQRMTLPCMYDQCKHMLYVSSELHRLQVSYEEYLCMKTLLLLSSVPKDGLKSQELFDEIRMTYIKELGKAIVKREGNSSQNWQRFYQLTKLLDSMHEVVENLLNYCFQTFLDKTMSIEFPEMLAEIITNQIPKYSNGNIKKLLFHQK

Regarding `CN(C)NC(=O)CCC(=O)O`, the call in test [1], in [2], in [3], in [4], in test [5] and in [6] was inactive. In addition, the compound was called inactive in test [7], in test [8], in test [9], in test [10], in test [11] and in [12]. In test [13], the outcome was inactive.
In the case of `CCOP(=S)(OCC)SCCSCC`, the compound was called inactive in test [2], in test [14], in test [3], in test [6], in [7] and in test [15]. Further, the result in test [8], in test [9], in test [10], in [11], in [12] and in test [13] was inactive. In [16], the half-maximal activity concentration (AC50) was 33.7 µM (active).
With `CNc1cnn(-c2cccc(C(F)(F)F)c2)c(=O)c1Cl`, the outcome in test [17], in test [1], in test [2], in [3], in test [6] and in test [7] was inactive. Besides, the compound was called inactive in test [18], in test [8], in test [10], in test [11], in test [12] and in test [13]. The figures for the half-maximal activity concentration (AC50) in [16] and in test [9] were 17.1 µM (active) and 13.7 µM (active), respectively.
With `CSc1nc(NC(C)C)nc(NC(C)C)n1`, the outcome in test [1], in [2], in test [4], in test [5], in test [6] and in test [7] was inactive. Moreover, the compound was classed as inactive in test [9], in test [10], in test [11], in test [12] and in [13].
As to `S=C1NCCN1`, the compound was classed as inactive in [1], in test [2], in test [14], in test [3], in test [4] and in test [5]. The compound was called inactive in test [6], in test [7], in test [18], in [8], in test [9] and in [10]. The result in test [11], in test [12] and in test [13] was inactive.
For `CCCOCC(=Nc1ccc(Cl)cc1C(F)(F)F)n1ccnc1`, the outcome in test [19], in test [2], in test [14], in test [3], in test [4] and in test [6] was inactive. Further, the compound was classed as inactive in [7], in test [8], in test [9] and in test [10]. Moreover, the results for the AC50 in [11], in [12] and in [13] were 28.8 µM (active), 31.7 µM (active) and 33.6 µM (active), respectively.
For `CCCOc1nn(C(=O)NS(=O)(=O)c2ccccc2C(=O)OC)c(=O)n1C`, the call in [17], in [2], in [14], in test [5], in test [6] and in test [7] was inactive. Besides, the call in test [15], in test [18], in test [8], in test [9], in [10] and in [11] was inactive. In addition, the figures for the AC50 in test [12] and in test [13] were 0.0593 µM (active) and 1.09 µM (active), respectively.
`CC(C1CC1)C(O)(Cn1cncn1)c1ccc(Cl)cc1` (stereo unspecified): the compound was classed as inactive in [1], in test [2], in test [4], in test [5], in test [6] and in test [7]. Moreover, the compound was called inactive in test [15], in test [18], in test [8], in test [9], in test [10] and in test [11]. Further, the outcome in test [12] and in test [13] was inactive.
Take `CCCCOC(=O)c1ccccc1C(=O)O`: the compound was called inactive in test [1], in test [2], in [14], in test [4], in test [6] and in [7]. In addition, the outcome in test [15], in test [18], in test [8], in test [9], in test [10] and in test [11] was inactive. In addition, the result in test [12] and in [13] was inactive.

The values above are taken from PubChem BioAssay (EPA / NIEHS).
